# Bioassay records (PubChem BioAssay)
# An excerpt weighted towards active compounds, which were near 1.1% of everything screened.
# HTR5A inv ag: HTR5A inverse agonists in luminescence cell assay, primary screen, counter-screen for OPRM1-OPRD1 heterodimer inverse agonist project, full-deck HTS; HTR5A cell line, inverse agonism; 5-hydroxytryptamine receptor 5A (Homo sapiens), P47898; hit rate 0.083% among 340,000; inhibition, % at 9.3 µM; AID 504634, 2011; in the data active = inhibition mostly above about 23%, no sharp cut-off; inactive = mostly below about 18%;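 note: 0% = cells with DMSO and 100% = no-cell wells with DMSO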
# MOR-DOR inv ag: inverse agonists of MOR-DOR heterodimerization, primary screen, cell-based, luminescence. Mu-type opioid receptor (Homo sapiens) + Delta-type opioid receptor (Homo sapiens), …. cell-based MOR-DOR heterodimer luminescence, inverse agonism. inhibition, % at 9.3 µM. hit rate 0.21% among 340,000. AID 504357, 2011; in the data active = inhibition above about 22%, passing the limit was not always enough;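 note: 0% = cells with DMSO and 100% = wells without cells with DMSO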
# Target sequence (P35372 whole entry, looked up): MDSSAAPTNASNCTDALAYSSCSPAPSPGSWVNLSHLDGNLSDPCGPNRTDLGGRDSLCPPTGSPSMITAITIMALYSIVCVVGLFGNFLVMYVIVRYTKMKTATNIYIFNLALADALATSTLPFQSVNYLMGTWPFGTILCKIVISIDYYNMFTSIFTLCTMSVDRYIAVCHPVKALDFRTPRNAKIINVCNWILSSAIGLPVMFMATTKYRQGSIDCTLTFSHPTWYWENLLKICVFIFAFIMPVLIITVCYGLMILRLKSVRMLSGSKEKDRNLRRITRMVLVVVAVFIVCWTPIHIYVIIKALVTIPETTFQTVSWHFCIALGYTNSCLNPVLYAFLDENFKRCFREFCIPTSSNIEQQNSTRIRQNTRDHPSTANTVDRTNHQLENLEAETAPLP
# Target sequence (P41143 whole entry, looked up): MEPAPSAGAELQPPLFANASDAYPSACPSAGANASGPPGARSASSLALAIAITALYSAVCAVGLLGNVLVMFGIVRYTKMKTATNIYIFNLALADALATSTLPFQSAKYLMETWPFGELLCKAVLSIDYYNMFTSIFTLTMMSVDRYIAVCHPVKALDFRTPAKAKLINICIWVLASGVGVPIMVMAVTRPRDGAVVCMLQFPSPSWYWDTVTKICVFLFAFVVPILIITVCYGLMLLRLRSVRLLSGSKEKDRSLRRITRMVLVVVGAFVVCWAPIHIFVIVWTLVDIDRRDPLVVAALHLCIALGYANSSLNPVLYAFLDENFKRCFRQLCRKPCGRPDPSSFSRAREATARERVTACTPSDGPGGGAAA
# MOR-DOR ag-1: agonists of OPRM1-OPRD1 heterodimerization, primary screen, cell-based, luminescence; Mu-type opioid receptor (Homo sapiens) + Delta-type opioid receptor (Homo sapiens), …; cells; activation, % at 9.3 µM; hit rate 0.3% among 340,000; AID 504326, 2011;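 note: 0% = vehicle-treated cells and 100% = reference agonist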
# HTR5A ag: HTR5A agonists in luminescence cell assay, primary screen, counter-screen for OPRM1-OPRD1 heterodimer agonist project, full-deck HTS; activation, % at 9.3 µM; cell-based; hit rate 0.61% among 340,000; 5-hydroxytryptamine receptor 5A (Homo sapiens), P47898; in the data active = activation mostly above about 9.5%, no sharp cut-off; inactive = mostly below about 7.6%;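 note: 0% = cells with vehicle only and 100% = reference agonist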
# MOR-DOR ag-2: OPRM1-OPRD1 heterodimerization promoters, counter-screen for HTR5A agonist project, cell-based, luminescence | activation, % at 9.3 µM | shares compounds with HTR5A ag | AID 504913, 2011 | hit rate 13% among 800 | U2OS counter-screen cells, complementation luminescence, 3 h
# HTR5A ag conf: HTR5A agonists, retest of hits, confirmation, cell-based, luminescence; shares compounds with HTR5A ag; HTR5A agonist cell assay; activation, % at 9.3 µM; hit rate 17% among 800; AID 504915, 2011; in the data active = activation above about 17%;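 note: 0% = cells with vehicle only and 100% = full reference agonist response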
# The depositor's hits bear a star; · = not tested or not shown. Cut-off read from the data, not from the text of the source, unless noted: active = activation above about 18%; inactive = the rest.
SMILES,HTR5A inv ag,MOR-DOR inv ag,MOR-DOR ag-1,HTR5A ag,MOR-DOR ag-2,HTR5A ag conf
Cc1c(C(=O)c2no[n+]([O-])c2C(=O)c2cnn(C)c2C)cnn1C,-22,-6,1,26*,11,15
FC(F)Oc1ccc(/C=N/n2c(Cc3ccc(Br)cc3)n[nH]c2=S)cc1,12,-56,11,-4,·,·
O=C(NCCc1c[nH]c2ccccc12)c1cc([N+](=O)[O-])cc([N+](=O)[O-])c1,-252,-13,2,65*,6,69*
COc1ccc(-c2csc(NC(=O)c3ccccc3NS(=O)(=O)c3ccc(F)c(F)c3)n2)cc1,-1,5,-1,15*,24*,8
CCNc1nnc(SCC(=O)NC2CCCCCC2)s1,10,8,-2,-4,·,·
O=C(NCCc1c[nH]c2ccccc12)C(=O)NCC(c1ccco1)N1CCN(c2ccc(F)cc2)CC1 (stereo unspecified),-166,1,0,47*,6,56*
CCCCCc1ccc(S(=O)(=O)Nc2cc(C)ccn2)cc1,-23,4,-1,17*,-1,2
CC(=O)Nc1ccc(C(=O)NCC(c2ccco2)N(C)C)cc1 (stereo unspecified),-3,-3,1,1,·,·
COc1cccc(-c2sc3ccc(OC)cc3c2-c2ccc(OCCN3CCCC3)cc2)c1,-27,-25,5,7,·,·
CCCCCCCCCn1c2c(c(=N)c3c1CCC3)CCC2,-62,9,-2,25*,3,3
NC(=O)c1cnccc1C=Cc1ccccc1,3,11,-2,-1,·,·
CC(C)(C)c1ccc(C(=O)Nc2nnc(Cc3c[nH]c4ccccc34)s2)cc1,-53,-43,8,21*,1,1
O=C(/C=C/c1cccc(F)c1)OCC(=O)N1CCc2ccccc21,-46,-5,1,18*,1,-1
COC(=O)c1sc(C(C)(C)C)cc1CS(=O)(=O)c1ccccn1,13,6,-1,-5,·,·
COc1ccc(NC(=O)O/N=C2/CCCc3ccc(OC)cc32)cc1,-69,12,-2,19*,2,28*
COC(=O)C1=C(C)N(CC2CC2)C(=NCc2cccc(C(F)(F)F)c2)N[C@H]1c1ccccc1,11,-24,4,6,·,·
COc1cccc(-c2csc(N3CCN(C(=S)Nc4ccccc4)CC3)n2)c1,-52,-18,3,22*,-2,-7
O=[N+]([O-])c1ccc(S(=O)(=O)NN=C2CCCCC2)cc1,-55,7,-1,15*,2,4
CN(Cc1ccccc1Cl)C(=O)c1cnccc1C(F)(F)F,-4,11,-2,15*,0,3
COc1ccc(Cl)cc1Nc1nc(C)nc2c1nnn2Cc1ccccc1,-24,-27,5,-4,·,·
COc1ccc(CC(=O)Nc2cccc(-c3nnc(-c4ccccc4)o3)c2)cc1OC,-43,-58,10,16*,-2,-4
CCN(CC)CCN(C(=O)c1ccc2c(c1)OCCO2)c1nc2ccc(C)cc2s1,0,-7,1,4,·,·
COc1ccc2c(c1)/C(=N/OC(=O)c1cccs1)CCC2,-117,-26,4,22*,3,31*
O=C(CSc1nc2ccccc2c(=O)[nH]1)c1ccc(O)c(O)c1,10,2,0,6,·,·
COc1cc(/C=C2\SC(=O)N(CCN)C2=O)ccc1OS(=O)(=O)c1cc(C)ccc1C,-64,-42,9,22*,19*,15
CC(Oc1ccccc1F)c1nnc(SCC(=O)Nc2ccc(N3CCOCC3)cc2)o1 (stereo unspecified),13,11,-3,-3,·,·
O=C(CCc1nnc2ccc(N3CCC4(CC3)OCCO4)nn12)NCc1ccccc1Cl,-14,14,-3,0,·,·
COc1ccc(N(CCC(=O)Nc2ccccc2F)S(=O)(=O)c2ccc(C)cc2C)cc1,12,-4,1,-5,·,·
